# Measured values reported in PubChem BioAssay (Tox21).
# “And” between values parts separate entries of the source, which are not always exact repeats. Equal entries are not always repeated. Inconclusive results are not listed. Entries that show only a call come without a potency. A structure can be active in one record and inactive in another. The source made the active and inactive calls. Calls come from the whole dose curve; as a rule, active = well fitted curve in the direction sought with a large enough effect in the repeat runs; inconclusive = weak or mixed curves; inactive = no such curve, though single readings can be large; an effect the other way counts as inactive or inconclusive.
# Assays:
# [1] = biological target: Cytochrome P450 1A2 (Homo sapiens) (UniProt P05177); test: Cytochrome P450 Family 1 Subfamily A Member 2 (CYP1A2) small molecule antagonists: luciferase reporter qHTS assay (AID 1671199); settings: P450-Glo CYP1A2 enzyme, luciferin luminescence, 1 h; series mostly up to 115 µM
# How it was run: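 Luminescence from luciferin formed by CYP1A2 from a proluciferin substrate, read 20 min after detection reagent. Compound was pre-incubated 10 min with enzyme-substrate, and reaction started with NADPH regeneration solution for 1 h at room temperature; furafylline control.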
# [2] = biological target: Voltage-gated inwardly rectifying potassium channel KCNH2 (Homo sapiens) (UniProt Q12809); test: Human Ether-a-go-go-Related Gene (hERG) channel small molecule antagonists: fluorescence cell-based qHTS assay (AID 1671200); settings: hERG-U2OS cells, FluxOR thallium flux fluorescence; series mostly up to 76.8 µM;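 for activity change, negative = inhibition: hERG-expressing U2OS cells given a thallium stimulus after FluxOR II dye loading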
# How it was run: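 Quantitative HTS in hERG-U2OS cells: thallium entry through the channel reports activity, read as continuous 480/540 nm fluorescence over 2 min after stimulus addition.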
# [3] = biological target: Cytochrome P450 3A4 (Homo sapiens) (UniProt P08684); test: Cytochrome P450 Family 3 Subfamily A Member 4 (CYP3A4) small molecule antagonists: luciferase reporter qHTS assay (AID 1671201); settings: P450-Glo CYP3A4 enzyme, luciferin luminescence, 1 h; series mostly up to 115 µM
# How it was run: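 Inhibition of CYP3A4 is measured as loss of light: the enzyme converts a proluciferin substrate to luciferin, detected luminescently. Reaction ran 1 h at room temperature with NADPH regeneration after a 10 min compound preincubation.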
# Note: nearly all actives have a fitted effect of over 50% in size.
# Potency is the fitted concentration of half-maximal effect.
# Cytochrome P450 1A2 (Homo sapiens), sequence (P05177 whole entry, looked up): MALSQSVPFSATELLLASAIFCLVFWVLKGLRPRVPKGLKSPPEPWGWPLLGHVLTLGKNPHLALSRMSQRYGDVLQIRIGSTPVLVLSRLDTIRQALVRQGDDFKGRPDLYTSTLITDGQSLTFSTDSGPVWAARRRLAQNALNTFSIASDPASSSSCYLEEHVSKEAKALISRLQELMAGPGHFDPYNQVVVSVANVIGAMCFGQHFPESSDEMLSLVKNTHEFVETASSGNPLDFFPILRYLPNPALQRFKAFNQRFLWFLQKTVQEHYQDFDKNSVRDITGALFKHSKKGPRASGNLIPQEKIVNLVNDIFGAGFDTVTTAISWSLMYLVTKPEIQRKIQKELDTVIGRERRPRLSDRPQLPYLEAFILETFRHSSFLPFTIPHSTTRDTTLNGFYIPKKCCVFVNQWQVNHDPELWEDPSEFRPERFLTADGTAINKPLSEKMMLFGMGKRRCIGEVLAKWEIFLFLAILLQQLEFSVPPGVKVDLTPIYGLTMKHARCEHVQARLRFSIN
# Cytochrome P450 3A4 (Homo sapiens), sequence (P08684 whole entry, looked up): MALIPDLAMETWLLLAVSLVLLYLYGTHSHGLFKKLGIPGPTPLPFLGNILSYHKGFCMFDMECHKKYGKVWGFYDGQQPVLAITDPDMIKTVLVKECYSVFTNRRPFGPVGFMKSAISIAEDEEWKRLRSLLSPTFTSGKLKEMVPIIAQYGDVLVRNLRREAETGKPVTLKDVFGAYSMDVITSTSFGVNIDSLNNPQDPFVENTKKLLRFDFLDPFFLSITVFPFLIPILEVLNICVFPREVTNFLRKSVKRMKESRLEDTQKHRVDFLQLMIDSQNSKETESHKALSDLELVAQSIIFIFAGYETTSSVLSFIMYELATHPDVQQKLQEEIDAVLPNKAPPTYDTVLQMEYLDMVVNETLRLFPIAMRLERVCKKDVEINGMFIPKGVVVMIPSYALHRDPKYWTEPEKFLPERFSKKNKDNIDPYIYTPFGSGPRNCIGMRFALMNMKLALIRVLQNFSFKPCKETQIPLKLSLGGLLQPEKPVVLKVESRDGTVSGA
# Voltage-gated inwardly rectifying potassium channel KCNH2 (Homo sapiens), sequence (Q12809 whole entry, looked up): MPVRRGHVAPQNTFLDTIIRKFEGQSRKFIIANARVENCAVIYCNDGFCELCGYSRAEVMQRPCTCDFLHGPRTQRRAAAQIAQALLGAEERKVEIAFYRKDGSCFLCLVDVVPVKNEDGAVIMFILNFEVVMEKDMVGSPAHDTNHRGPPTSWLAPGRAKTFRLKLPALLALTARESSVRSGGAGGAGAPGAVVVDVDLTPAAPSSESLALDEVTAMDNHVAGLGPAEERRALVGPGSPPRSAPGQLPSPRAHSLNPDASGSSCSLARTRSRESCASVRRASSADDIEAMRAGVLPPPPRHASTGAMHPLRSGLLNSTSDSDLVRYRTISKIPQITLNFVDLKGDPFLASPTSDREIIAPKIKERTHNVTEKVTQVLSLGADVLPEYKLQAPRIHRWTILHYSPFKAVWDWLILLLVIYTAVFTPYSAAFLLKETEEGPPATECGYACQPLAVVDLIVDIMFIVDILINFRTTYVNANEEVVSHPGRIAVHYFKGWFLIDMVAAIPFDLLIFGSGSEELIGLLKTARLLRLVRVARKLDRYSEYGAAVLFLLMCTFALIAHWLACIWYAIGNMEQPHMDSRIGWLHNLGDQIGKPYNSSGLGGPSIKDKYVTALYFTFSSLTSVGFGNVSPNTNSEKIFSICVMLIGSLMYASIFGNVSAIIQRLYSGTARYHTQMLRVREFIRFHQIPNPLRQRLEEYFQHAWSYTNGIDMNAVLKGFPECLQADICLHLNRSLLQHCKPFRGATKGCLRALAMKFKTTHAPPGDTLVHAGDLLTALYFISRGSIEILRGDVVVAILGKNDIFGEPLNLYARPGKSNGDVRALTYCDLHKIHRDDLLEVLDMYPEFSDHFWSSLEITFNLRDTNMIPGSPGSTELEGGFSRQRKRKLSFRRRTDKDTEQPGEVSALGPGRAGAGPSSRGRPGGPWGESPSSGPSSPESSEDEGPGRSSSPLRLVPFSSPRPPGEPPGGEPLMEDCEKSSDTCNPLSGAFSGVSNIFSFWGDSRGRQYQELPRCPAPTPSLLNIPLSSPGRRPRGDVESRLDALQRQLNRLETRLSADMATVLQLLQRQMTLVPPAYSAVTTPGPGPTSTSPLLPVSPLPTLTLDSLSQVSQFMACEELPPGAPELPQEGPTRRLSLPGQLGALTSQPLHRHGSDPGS
structure (smiles),measurement,setting,value
CCCCN(CCCC)CC(O)c1cc(Cl)cc2c1-c1ccc(Cl)cc1/C2=C/c1ccc(Cl)cc1 (stereo unspecified),Potency,[1],16.2 µM (active)
same,Potency,[2],2.68 µM (active)
Cc1cccc2cccnc12,Potency,[1],44.5 µM (active)
same,Potency,[2],inactive
same,Potency,[3],inactive
O=C(O)CCN(C1(C(=O)NO)CCCC1)S(=O)(=O)c1ccc(Oc2ccc(F)cc2)cc1,Potency,[1],inactive
same,Potency,[2],inactive
same,Potency,[3],inactive
COc1cc(S(=O)(=O)O)c(C)cc1N=Nc1c(O)ccc2cc(S(=O)(=O)O)ccc12,Potency,[1],35.6 µM (active)
same,Potency,[2],inactive
same,Potency,[3],inactive
O=C(O)Cc1ccc2c(c1)C(=O)c1ccccc1CO2,Potency,[1],inactive
same,Potency,[2],inactive
same,Potency,[3],inactive
C=CCn1c(=O)n(CC=C)c(=O)n(CC=C)c1=O,Potency,[1],31.6 µM (active)
same,Potency,[2],inactive
same,Potency,[3],2.82 µM (active)
Nc1cc(Cl)c(O)c(Cl)c1,Potency,[1],39.9 µM (active)
same,Potency,[2],inactive
same,Potency,[3],8.94 µM (active)
COc1ccc(NC(=O)CC(C)=O)cc1,Potency,[1],25.2 µM (active)
same,Potency,[2],inactive
same,Potency,[3],inactive
COC(=O)Nc1nc2ccc(C(=O)c3ccccc3)cc2[nH]1,Potency,[1],12.9 µM (active)
same,Potency,[2],inactive
same,Potency,[3],inactive
NC(=S)NC(N)=S,Potency,[1],35.6 µM (active)
same,Potency,[2],inactive
same,Potency,[3],inactive
CC(C)(C)c1csc(-c2cc3cc(OCc4ccccc4CC(=O)O)ccc3o2)n1,Potency,[1],inactive
same,Potency,[2],inactive
same,Potency,[3],inactive
CC1(C)CCC[C@]2(C)[C@H]3CCO[C@]3(C)CC[C@@H]12,Potency,[1],inactive
same,Potency,[2],inactive
same,Potency,[3],inactive
COC1=C(OC)C(=O)C(CCCCCCCCCCO)=C(C)C1=O,Potency,[1],15.5 µM (active)
same,Potency,[2],inactive
same,Potency,[3],inactive
O=S(=O)(O)c1ccccc1/C=C/c1ccc(-c2ccc(/C=C/c3ccccc3S(=O)(=O)O)cc2)cc1,Potency,[1],inactive
same,Potency,[2],inactive
same,Potency,[3],inactive
CCCCOC(=O)CC,Potency,[1],inactive
same,Potency,[2],inactive
same,Potency,[3],inactive
O=C(c1ccc(O)c(O)c1)c1ccc(O)cc1O,Potency,[1],31.7 µM (active)
same,Potency,[2],inactive
same,Potency,[3],5.63 µM (active)
C=C(CC)C(=O)c1ccc(OCC(=O)O)c(Cl)c1Cl,Potency,[1],inactive
same,Potency,[2],inactive
same,Potency,[3],inactive
Nc1ccc(NCCO)c([N+](=O)[O-])c1,Potency,[1],31.7 µM (active)
same,Potency,[2],inactive
same,Potency,[3],25.2 µM (active)
CCCCCC(C)OC(=O)COc1ccc(Cl)c2cccnc12 (stereo unspecified),Potency,[1],5.03 µM (active)
same,Potency,[2],9.77 µM (active)
same,Potency,[3],12.6 µM (active)
CC1(C)CCC[C@]2(C)[C@H]3CC(=O)O[C@]3(C)CC[C@@H]12,Potency,[1],44.8 µM (active)
same,Potency,[2],38.9 µM (active)
same,Potency,[3],31.7 µM (active)
COc1cc(C)ccc1O,Potency,[1],39.9 µM (active)
same,Potency,[2],inactive
same,Potency,[3],inactive
Cc1c2ccccc2c(C)c2c1ccc1ccccc12,Potency,[1],626 nM (active) and 1.78 µM (active)
same,Potency,[2],inactive
same,Potency,[3],22.2 µM (active) and 20 µM (active)
O=c1oc2cc(O)ccc2c2oc3cc(O)ccc3c12,Potency,[1],8.57 µM (active)
same,Potency,[2],inactive
same,Potency,[3],19.2 µM (active)
Cc1c(F)c(N2CCNC(C)C2)cc2c1c(=O)c(C(=O)O)cn2C1CC1 (stereo unspecified),Potency,[1],inactive
same,Potency,[2],inactive
same,Potency,[3],inactive
O=c1[nH]c(=O)n([C@H]2C[C@H](O)[C@@H](CO)O2)cc1F,Potency,[1],inactive
same,Potency,[2],inactive
same,Potency,[3],inactive
COc1ccc(-c2coc3cc(O)ccc3c2=O)cc1,Potency,[1],12.6 µM (active)
same,Potency,[2],inactive
same,Potency,[3],inactive
C=Cc1cccc(C)c1,Potency,[1],inactive
same,Potency,[2],inactive
same,Potency,[3],inactive
CCCCCCCCCCCCCC[N+](C)(C)Cc1ccccc1,Potency,[1],72.1 µM (active) and inactive
same,Potency,[2],993 nM (active) and 1.69 µM (active) and 1000 µM (active)
same,Potency,[3],inactive
OC[C@H]1O[C@H](O[C@H]2O[C@H](CO)[C@@H](O)[C@H](O)[C@H]2O)[C@H](O)[C@@H](O)[C@@H]1O,Potency,[1],63.7 µM (active)
same,Potency,[2],inactive
same,Potency,[3],inactive
CC(CO)Oc1ccccc1 (stereo unspecified),Potency,[1],inactive
same,Potency,[2],inactive
same,Potency,[3],inactive
OC1CCC(C2CCCCC2)CC1 (stereo unspecified),Potency,[1],35.6 µM (active)
same,Potency,[2],inactive
same,Potency,[3],inactive
O=C(O)c1cc(-c2ccc(F)cc2F)ccc1O,Potency,[1],inactive
same,Potency,[2],inactive
same,Potency,[3],inactive
C[C@H]1NCc2cc(-c3ccc4c(=O)c(C(=O)O)cn(C5CC5)c4c3OC(F)F)ccc21,"activity change, negative = inhibition",[1],13.9% [at 23.6 µM] (inactive)
same,"activity change, negative = inhibition",[2],-3.88% [at 15.8 µM] (inactive)
same,"activity change, negative = inhibition",[3],10.5% [at 23.6 µM] (inactive)
CCN(CC)C(=O)c1cc(S(=O)(=O)Cc2ccccc2)c(N2CCC(c3ccccc3)CC2)cc1N(CC)CCN(C)C,Potency,[1],inactive
same,Potency,[2],1.72 µM (active)
same,Potency,[3],0.125 µM (active)
